± gives the standard deviation.

The subject of the test is MILI (PIWIL2) piRISC loaded with piRNA #1 (26 nt). Description: pre-steady-state target cleavage rate (min^-1); guide: piRNA #1 5'p-UGAGGUAGUAGGUUGUAUAGUAUCCA; MIWI and MILI are mouse PIWI proteins and EfPiwi is from a freshwater sponge; tags in brackets are library labels; higher = faster piRNA-guided slicing of the target. The note with it: auxiliary factor: 500 nM mouse GTSF1. An outline of the steps: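 The method was Cleave-'n-Seq, in which uncleaved targets from a transcribed, DNA-blocked target RNA library were sequenced after exposure to active affinity-purified piRISC carrying one synthetic guide, with or without GTSF1 partner protein. Reactions contained 0.1 nM library, 1 nM piRISC and, where present, 500 nM GTSF1 in HEPES–potassium acetate buffer at 33 °C for 0–8 or 0–960 min. Reads were normalised to depth and to weakly complementary targets, three trials were pooled, and k3 was capped at 0.0001 min^-1. The pre-steady-state cleavage rate came from a burst-and-steady-state fit.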
Turning to GGAGAGGAUACAAUUCAACCUACUACCUCA, the “pre-steady-state target cleavage rate” value is 0.174 ± 0.012.

Take GGAGACCUAUGUAUACAACCUUCUACCACA: the “pre-steady-state target cleavage rate” value stood at 0.00445 ± 0.0026.

Take GGAGACCUUACUAUACAACUACUACCUCA: the “pre-steady-state target cleavage rate” value came to 0.0157 ± 0.0032.

As for GGAGACCUAAGUAUACAACCUUCUACCUCA, the “pre-steady-state target cleavage rate” value stood at 0.00652 ± 0.0032.

Turning to GGAGACCUUACUAUACAACCUACUAACUCA, the “pre-steady-state target cleavage rate” value stood at 0.0948 ± 0.017.

Turning to GGAGACCUUACUAUUCAACCUUCUACCUCA, the “pre-steady-state target cleavage rate” value turned out to be 0.00471 ± 0.0024.

GGAGACCUUUCUAUAGAACCUACUACCUCA: the “pre-steady-state target cleavage rate” value came to 0.0818 ± 0.011.

As to GGAGACCUAUCUAUUCAACCUACUUCCUCA, the “pre-steady-state target cleavage rate” value was determined as 0.0412 ± 0.0086.

On to GGAGACCUAUCUAUACAACCUACCACCUCA, for which the “pre-steady-state target cleavage rate” value was found to be 0.0927 ± 0.018.

For the sequence GGAGACCUAUGAUAACAACCUAUCUACCUCA, the “pre-steady-state target cleavage rate” value was determined as 0.00737 ± 0.0021.

On to GGAGACGAUACUAUACAACCUACGUACCUCA, for which the “pre-steady-state target cleavage rate” value turned out to be 0.108 ± 0.013.

As to GGAGACCAUACUAUUCAACCUACUACCACA, the “pre-steady-state target cleavage rate” value stood at 0.189 ± 0.023.

As for GGAGACCUAUGAAUACAACCUAUUACCUCA, the “pre-steady-state target cleavage rate” value is 0.00604 ± 0.003.

As to GGAGACCUAUCUAUACAAGCUACUUCCUCA, the “pre-steady-state target cleavage rate” value stood at 0.164 ± 0.015.

Regarding GGAGACGAUACUUUACAACCUACUACCACA, the “pre-steady-state target cleavage rate” value is 0.2 ± 0.025.

Regarding GGAGACCUUACUAUACUACCUACUACGUCA, the “pre-steady-state target cleavage rate” value is 0.0704 ± 0.01.

Take GGAGACCUUAGUAUACAACCUAGUACCUCA: the “pre-steady-state target cleavage rate” value is 0.0225 ± 0.0077.

GGAGACCUAUGAUAAAACCUACUACCUCA: the “pre-steady-state target cleavage rate” value worked out at 0.00798 ± 0.0023.

Regarding GGAGACCUAUGUAUACAACCUACUACCAUCA, the “pre-steady-state target cleavage rate” value was 0.0684 ± 0.01.

In the case of GGAGACCUAUGAUAUCAAGGAACUACCUCA, the “pre-steady-state target cleavage rate” value was below 0.0001.

With GGAGACCUAUCUAUAGAACCUACUACGUCA, the “pre-steady-state target cleavage rate” value was found to be 0.0269 ± 0.0089.

Regarding GGAGACCUAUCUAUACAACCAAGUACCUCA, the “pre-steady-state target cleavage rate” value was 0.00317 ± 0.0031.

In the case of GGAGACCUAACUAUACAACCUACUACACUCA, the “pre-steady-state target cleavage rate” value was 0.168 ± 0.028.

For the sequence “GGAGACCUAUGAUUACAACCUACUACCUCG [g2:g17:cont:t1G]”, the “pre-steady-state target cleavage rate” value came to 0.00649 ± 0.0032.

Regarding GGAGAGGAUUCUAUACAAGCUACUACCUCA, the “pre-steady-state target cleavage rate” value came to 0.15 ± 0.01.

With GGAGACCUUACUAUAGAACCUACUACCACA, the “pre-steady-state target cleavage rate” value is 0.0558 ± 0.012.

Turning to GGAGACCUUACAAUACAACCUACUACCACA, the “pre-steady-state target cleavage rate” value was found to be 0.133 ± 0.015.

For GGAGACCUAACUAUUGAACCUACUACCUCA, the “pre-steady-state target cleavage rate” value was 0.0878 ± 0.011.

In the case of GGAGACCUAUCUAUAGAACCUACAACCUCA, the “pre-steady-state target cleavage rate” value came out at 0.00275 ± 0.0025.

Take GGAGACCUAUGUAUACAAGCUAGUACCUCA: the “pre-steady-state target cleavage rate” value is 0.0538 ± 0.0098.

For the sequence GGAGACCUAUCAAUUCAACCUACUACCUCA, the “pre-steady-state target cleavage rate” value was 0.00721 ± 0.0029.

With GGAGACGAUACUAUACAACCUACUUCGUCA, the “pre-steady-state target cleavage rate” value came out at 0.0101 ± 0.0048.

Take GGAGACCUAUCUUUACAACCUAGUACCUCA: the “pre-steady-state target cleavage rate” value was 0.00897 ± 0.003.

In the case of GGAGACCAUACAAUACAACCUACUACCACA, the “pre-steady-state target cleavage rate” value is 0.177 ± 0.022.

On to GGAGUGGAAACUAUAGAACCUACUACCUCA, for which the “pre-steady-state target cleavage rate” value amounted to 0.204 ± 0.014.

Regarding GGAGUCGAUACUUUACAACCUACUACCUCA, the “pre-steady-state target cleavage rate” value stood at 0.185 ± 0.009.

On to GGAGACCUAUGAAAACAACCUACUUCCUCA, for which the “pre-steady-state target cleavage rate” value came out at 0.00368 ± 0.002.

Turning to GGAGACCUAUGAUUACAACCUACAACCUCA, the “pre-steady-state target cleavage rate” value was found to be 0.00538 ± 0.0023.

Consider GGAGACCUAUGAUAUGUACCAACUAGCUCA, for which the “pre-steady-state target cleavage rate” value is below 0.0001.
